In PubChem BioAssay (EPA / NIEHS):
Activity calls are given as the source filed them. How the source made its calls: active means hit-call score of the fitted dose curve at least 0.9, where 1 is the maximum; inactive means score below 0.9.

Tests used:
Settings in all cases: mRNA level, 48 h; actives raise or lower the signal
[1] = read-out: Keratin 19 (KRT19), KRT19 (gene 3880); test: LTEA_HepaRG_KRT19: Life Technologies and Expression Analysis (LTEA) Assay for Keratin 19 (KRT19) using HepaRG (AID 2283512)
Summary of the method: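 Differentiated human HepaRG cells, plated 48 h, were exposed in duplicate for 48 h in serum-free induction medium to eight half-log concentrations up to 100 uM in 0.5% DMSO. KRT19 mRNA was quantified by qRT-PCR, normalized to ACTB, GAPDH and POLR2A, and fitted bidirectionally versus DMSO.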

[2] = read-out: JUN Transcription Factor, JUN (gene 3725); test: LTEA_HepaRG_JUN: Life Technologies and Expression Analysis (LTEA) Assay for JUN Transcription Factor using HepaRG (AID 2283513)
Summary of the method: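 Gene-expression endpoint: JUN mRNA (qRT-PCR, normalized to three reference genes) in HepaRG cultures treated 48 h with chemicals, duplicate wells, 100 uM maximum with half-log dilutions; bidirectional fitting relative to 0.5% DMSO.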

[3] = read-out: Lipase C (LIPC), LIPC (gene 3990); test: LTEA_HepaRG_LIPC: Life Technologies and Expression Analysis (LTEA) Assay for Lipase C (LIPC) using HepaRG (AID 2283514)
Summary of the method: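 LIPC expression was quantified by qRT-PCR against three housekeeping genes (ACTB, GAPDH, POLR2A). Differentiated human HepaRG cells received eight half-log doses (top 100 uM, 0.5% DMSO) in duplicate for 48 h; fitting bidirectional relative to DMSO.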

[4] = read-out: Lipoprotein lipase (LPL), LPL (gene 4023); test: LTEA_HepaRG_LPL: Life Technologies and Expression Analysis (LTEA) Assay for Lipoprotein lipase (LPL) using HepaRG (AID 2283515)
Summary of the method: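 LPL transcript levels quantified by TaqMan qRT-PCR against three housekeeping genes after 48 h chemical treatment of HepaRG cells. Eight-point half-log series from 100 uM in 0.5% DMSO, tested in duplicate; bidirectional fitting versus vehicle.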

[5] = read-out: matrix metalloproteinase-10 (MMP10), MMP10 (gene 4319); test: LTEA_HepaRG_MMP10: Life Technologies and Expression Analysis (LTEA) Assay for matrix metalloproteinase-10 (MMP10) using HepaRG (AID 2283517)
Summary of the method: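 Expression measured by TaqMan qRT-PCR with ACTB/GAPDH/POLR2A normalisation after 48 h chemical exposure of HepaRG cells. Eight half-log concentrations, top 100 uM, 0.5% DMSO vehicle, duplicates; gain or loss fitted against vehicle.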

[6] = read-out: matrix metalloproteinase-3 (MMP3), MMP3 (gene 4314); test: LTEA_HepaRG_MMP3: Life Technologies and Expression Analysis (LTEA) Assay for matrix metalloproteinase-3 (MMP3) using HepaRG (AID 2283519)
Summary of the method: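 Fluidigm-based TaqMan qRT-PCR, normalized to ACTB, GAPDH and POLR2A and fitted bidirectionally versus 0.5% DMSO, measured transcript levels. Treatment: duplicate 48 h exposures of HepaRG cells, ~100,000/well, to eight half-log concentrations topping at 100 uM.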

[7] = read-out: Paternally Expressed 10 (PEG10), PEG10 (gene 23089); test: LTEA_HepaRG_PEG10: Life Technologies and Expression Analysis (LTEA) Assay for Paternally Expressed 10 (PEG10) using HepaRG (AID 2283520)
Summary of the method: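 After 48 h exposure of differentiated HepaRG cells (0.5% DMSO vehicle, eight concentrations up to 100 uM, duplicates), PEG10 mRNA was measured by TaqMan qRT-PCR. Values were normalised to endogenous control genes and analysed bidirectionally against vehicle.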

[8] = read-out: Protein phosphatase 2A (PPP2R4), PTPA (gene 5524); test: LTEA_HepaRG_PPP2R4: Life Technologies and Expression Analysis (LTEA) Assay for Protein phosphatase 2A (PPP2R4) using HepaRG (AID 2283522)
Summary of the method: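 Using HepaRG cultures maintained in 0.5% DMSO, chemicals are tested 48 h at up to 100 uM in duplicate. Induction or suppression of PPP2R4 mRNA, measured by qRT-PCR, is fitted bidirectionally against the vehicle baseline.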

[9] = read-out: Phosphatase and tensin (PTEN), PTEN (gene 5728); test: LTEA_HepaRG_PTEN: Life Technologies and Expression Analysis (LTEA) Assay for Phosphatase and tensin (PTEN) using HepaRG (AID 2283523)
Summary of the method: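 Read-out: TaqMan qRT-PCR of PTEN transcript, normalized to three housekeeping genes, fitted in both directions against 0.5% DMSO. Differentiated human HepaRG cultures received chemicals for 48 h, eight-point half-log series topping at 100 uM.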

[10] = read-out: solute carrier (SLC22A1), SLC22A1 (gene 6580); test: LTEA_HepaRG_SLC22A1: Life Technologies and Expression Analysis (LTEA) Assay for solute carrier (SLC22A1) using HepaRG (AID 2283524)
Summary of the method: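 Transcript level of SLC22A1 quantified by qRT-PCR (normalized to three housekeeping genes) after 48 h chemical exposure of HepaRG cells, eight concentrations up to 100 µM, half-log steps, 0.5% DMSO vehicle. Gain or loss relative to DMSO fitted bidirectionally.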

[11] = read-out: Pyruvate Dehydrogenase Kinase 4 (PDK4), PDK4 (gene 5166); test: LTEA_HepaRG_PDK4: Life Technologies and Expression Analysis (LTEA) Assay for Pyruvate Dehydrogenase Kinase 4 (PDK4) using HepaRG (AID 2283525)
Summary of the method: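 Readout is qRT-PCR of PDK4 transcript, normalized to three housekeeping genes, with bidirectional fitting against 0.5% DMSO vehicle. Differentiated HepaRG cells were treated 48 h in serum-free induction medium, duplicate wells, eight-point half-log series topping at 100 uM.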

[12] = read-out: NAD(P)H dehydrogenase [quinone] 1 (NQO1), NQO1 (gene 1728); test: LTEA_HepaRG_NQO1: Life Technologies and Expression Analysis (LTEA) Assay for NAD(P)H dehydrogenase [quinone] 1 (NQO1) using HepaRG (AID 2283526)
Summary of the method: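 In this assay, gene expression is read by qRT-PCR after 48 h exposure of HepaRG cells to eight concentrations (max 100 uM, half-log) in 0.5% DMSO. Each chemical runs in duplicate, and activity is scored relative to vehicle.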

[13] = read-out: Nuclear factor erythroid 2-related factor 2 (Homo sapiens) (UniProt Q16236); test: LTEA_HepaRG_NFE2L2: Life Technologies and Expression Analysis (LTEA) Assay for Nuclear factor erythroid 2-related factor 2 (NFE2L2) Transcription Factor using HepaRG (AID 2283527);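 further: TaqMan qRT-PCR transcript level normalised to ACTB GAPDH and POLR2A housekeeping genes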
Summary of the method: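 NFE2L2 transcript level was read by qRT-PCR (housekeeping ACTB/GAPDH/POLR2A normalisation) after 48 h chemical treatment of HepaRG in serum-free induction medium. Duplicate 8-point half-log curves, top 100 uM, 0.5% DMSO vehicle; up- or down-regulation fitted against vehicle.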

[14] = read-out: succinate dehydrogenase complex iron sulfur subunit B (SDHB), SDHB (gene 6390); test: LTEA_HepaRG_SDHB: Life Technologies and Expression Analysis (LTEA) Assay for succinate dehydrogenase complex iron sulfur subunit B (SDHB) using HepaRG (AID 2283528)
Summary of the method: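 HepaRG, 48 h exposure, 8-pt half-log series from 100 uM in 0.5% DMSO, duplicates. Readout: SDHB mRNA by Fluidigm qRT-PCR vs housekeeping genes; bidirectional fit relative to DMSO.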

[15] = read-out: Signal transducer and activator of transcription 3 (Homo sapiens) (UniProt P40763); test: LTEA_HepaRG_STAT3: Life Technologies and Expression Analysis (LTEA) Assay for Signal transducer and activator of transcription (STAT3) using HepaRG (AID 2283529)
Summary of the method: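 STAT3 transcript quantified by qRT-PCR against three housekeeping genes (ACTB, GAPDH, POLR2A), fitted both directions relative to DMSO. HepaRG cultures exposed 48 h to eight half-log concentrations, top 100 uM, 0.5% DMSO, serum-free induction medium.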

[16] = read-out: solute carrier (SLCO1B1), SLCO1B1 (gene 10599); test: LTEA_HepaRG_SLCO1B1: Life Technologies and Expression Analysis (LTEA) Assay for solute carrier (SLCO1B1) using HepaRG (AID 2283530)
Summary of the method: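 Differentiated human HepaRG cells, plated 48 h, switched to serum-free induction medium and exposed in duplicate for 48 h to 8 half-log concentrations (top 100 uM) in 0.5% DMSO. SLCO1B1 mRNA by TaqMan qRT-PCR, normalized to ACTB/GAPDH/POLR2A.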

[17] = read-out: sulfotransferase 2A1 (SULT2A1), SULT2A1 (gene 6822); test: LTEA_HepaRG_SULT2A1: Life Technologies and Expression Analysis (LTEA) Assay for sulfotransferase 2A1 (SULT2A1) using HepaRG (AID 2283531)
Summary of the method: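 Differentiated human HepaRG cells in serum-free induction medium were exposed for 48 h to eight half-log concentrations (top 100 uM, 0.5% DMSO). SULT2A1 mRNA was measured by qRT-PCR, normalized to ACTB, GAPDH and POLR2A, and fitted bidirectionally against DMSO.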

[18] = read-out: Transforming Growth Factor (TGFA), TGFA (gene 7039); test: LTEA_HepaRG_TGFA: Life Technologies and Expression Analysis (LTEA) Assay for Transforming Growth Factor (TGFA) using HepaRG (AID 2283532)
Summary of the method: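 TGFA transcript quantified by qRT-PCR (Fluidigm arrays) against three housekeeping genes, after 48 hours chemical treatment of HepaRG cells. Top concentration 100 uM with half-log dilutions, 8 points, duplicates, 0.5% DMSO.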

[19] = read-out: Transforming Growth Factor (TGFB1), TGFB1 (gene 7040); test: LTEA_HepaRG_TGFB1: Life Technologies and Expression Analysis (LTEA) Assay for Transforming Growth Factor (TGFB1) Transporter using HepaRG (AID 2283533)
Summary of the method: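 Differentiated human HepaRG cells in serum-free induction medium were exposed in duplicate for 48 h to eight concentrations (top 100 uM, half-log steps, 0.5% DMSO). TGFB1 mRNA was quantified by qRT-PCR, normalized to ACTB, GAPDH, POLR2A, and fitted bidirectionally against DMSO.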

[20] = read-out: Nuclear factor NF-kappa-B p105 subunit (Homo sapiens) (UniProt P19838); test: LTEA_HepaRG_NFKB1: Life Technologies and Expression Analysis (LTEA) Assay for Nuclear Factor Kappa B Subunit 1 (NFKB1) using HepaRG (AID 2283521)
Summary of the method: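 Differentiated human HepaRG cells were exposed for 48 h in serum-free induction medium to eight concentrations (top 100 uM, half-log steps, 0.5% DMSO), in duplicate. NFKB1 mRNA was measured by TaqMan qRT-PCR, normalized to ACTB/GAPDH/POLR2A, and fitted bidirectionally against DMSO.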

Measured: outcome

Signal transducer and activator of transcription 3 (Homo sapiens), sequence (P40763 whole entry, looked up): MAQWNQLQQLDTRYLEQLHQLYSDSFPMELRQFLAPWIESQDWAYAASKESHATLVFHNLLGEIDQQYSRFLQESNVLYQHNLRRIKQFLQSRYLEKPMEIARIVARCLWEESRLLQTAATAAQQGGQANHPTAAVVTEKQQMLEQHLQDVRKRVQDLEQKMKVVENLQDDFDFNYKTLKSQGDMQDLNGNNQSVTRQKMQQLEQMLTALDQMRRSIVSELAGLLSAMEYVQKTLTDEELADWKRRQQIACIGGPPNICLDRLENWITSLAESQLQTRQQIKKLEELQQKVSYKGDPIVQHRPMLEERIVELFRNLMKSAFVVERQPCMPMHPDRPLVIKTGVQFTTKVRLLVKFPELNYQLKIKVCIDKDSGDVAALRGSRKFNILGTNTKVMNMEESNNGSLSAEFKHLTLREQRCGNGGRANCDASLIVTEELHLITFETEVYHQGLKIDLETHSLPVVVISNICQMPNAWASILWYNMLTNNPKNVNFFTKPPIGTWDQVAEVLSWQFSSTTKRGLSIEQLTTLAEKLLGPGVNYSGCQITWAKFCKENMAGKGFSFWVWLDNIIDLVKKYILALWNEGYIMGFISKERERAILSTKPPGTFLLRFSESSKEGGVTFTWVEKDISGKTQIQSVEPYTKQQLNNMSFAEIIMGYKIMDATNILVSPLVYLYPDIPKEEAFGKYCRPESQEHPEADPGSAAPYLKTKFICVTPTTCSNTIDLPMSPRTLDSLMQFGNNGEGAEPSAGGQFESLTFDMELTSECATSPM
Nuclear factor erythroid 2-related factor 2 (Homo sapiens), sequence (Q16236 whole entry, looked up): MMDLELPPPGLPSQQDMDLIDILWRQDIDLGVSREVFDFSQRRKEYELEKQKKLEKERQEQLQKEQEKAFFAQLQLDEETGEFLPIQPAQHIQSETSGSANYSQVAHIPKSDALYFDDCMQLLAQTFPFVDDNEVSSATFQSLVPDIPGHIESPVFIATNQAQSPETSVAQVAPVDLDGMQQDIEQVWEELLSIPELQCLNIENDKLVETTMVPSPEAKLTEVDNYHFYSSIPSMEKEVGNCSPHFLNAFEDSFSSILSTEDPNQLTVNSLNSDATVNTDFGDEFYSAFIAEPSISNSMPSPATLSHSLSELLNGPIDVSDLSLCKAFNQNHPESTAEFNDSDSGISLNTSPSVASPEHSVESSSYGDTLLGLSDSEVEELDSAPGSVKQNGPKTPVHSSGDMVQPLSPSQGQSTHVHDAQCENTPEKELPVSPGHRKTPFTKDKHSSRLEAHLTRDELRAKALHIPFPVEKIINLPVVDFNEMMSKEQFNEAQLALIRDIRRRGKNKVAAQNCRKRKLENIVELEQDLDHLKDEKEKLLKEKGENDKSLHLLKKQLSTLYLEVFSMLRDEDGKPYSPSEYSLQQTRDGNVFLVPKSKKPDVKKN
Nuclear factor NF-kappa-B p105 subunit (Homo sapiens), sequence (P19838 whole entry, looked up): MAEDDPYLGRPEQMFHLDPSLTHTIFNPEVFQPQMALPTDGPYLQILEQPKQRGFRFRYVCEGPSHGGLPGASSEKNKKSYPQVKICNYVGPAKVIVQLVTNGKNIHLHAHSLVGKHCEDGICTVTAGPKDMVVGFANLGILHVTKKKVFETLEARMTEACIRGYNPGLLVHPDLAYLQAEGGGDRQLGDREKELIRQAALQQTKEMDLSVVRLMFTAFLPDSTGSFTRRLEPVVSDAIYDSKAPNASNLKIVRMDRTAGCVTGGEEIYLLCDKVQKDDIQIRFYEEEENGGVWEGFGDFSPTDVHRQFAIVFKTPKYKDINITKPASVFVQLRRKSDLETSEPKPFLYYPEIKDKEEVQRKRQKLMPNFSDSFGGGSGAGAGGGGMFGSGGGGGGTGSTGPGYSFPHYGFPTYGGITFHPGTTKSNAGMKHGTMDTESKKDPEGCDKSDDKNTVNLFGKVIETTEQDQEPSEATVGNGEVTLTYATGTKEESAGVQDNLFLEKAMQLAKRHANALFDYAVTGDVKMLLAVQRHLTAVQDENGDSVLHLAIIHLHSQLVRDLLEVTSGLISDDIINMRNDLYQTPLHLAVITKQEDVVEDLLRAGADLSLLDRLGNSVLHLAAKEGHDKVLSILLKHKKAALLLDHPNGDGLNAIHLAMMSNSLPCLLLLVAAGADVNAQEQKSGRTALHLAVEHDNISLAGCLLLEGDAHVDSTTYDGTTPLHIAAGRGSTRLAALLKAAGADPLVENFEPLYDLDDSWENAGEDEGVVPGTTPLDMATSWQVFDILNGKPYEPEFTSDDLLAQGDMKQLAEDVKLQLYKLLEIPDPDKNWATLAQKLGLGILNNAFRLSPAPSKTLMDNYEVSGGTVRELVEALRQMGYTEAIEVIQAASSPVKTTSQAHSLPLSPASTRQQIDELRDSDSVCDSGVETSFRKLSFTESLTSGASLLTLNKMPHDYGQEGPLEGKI

O=C(N[C@H]1CN2CCC1CC2)c1ccc2c(c1)OCCO2
not listed: [20]
inactive: all other assays above

CC(C)O.CC(C)O.OCCN(CCO)CCO.OCCN(CCO)CCO.[Ti]
inactive: all assays above

Clc1cccc(Cl)c1
inactive: all assays above

CN(C)C(=S)S
not listed: [20]
inactive: all other assays above
